Source: PubChem BioAssay (Sanford-Burnham Center for Chemical Genomics)
SENP6 inh: inhibitors of human SENP6 protease; Recombinant SENP6 catalytic domain, aminoluciferin luminescence; AID 2599; inhibition, % at 10 µM; 330,000 compounds, 1.8% hits;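 active means inhibition above about 50% at the single tested dose, limit read from the data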
PPC-1+TRAIL kill: compounds killing PPC-1 cancer cells with TRAIL present (potentiator screen, no TRAIL-free arm); 220,000 compounds, 0.41% hits; cell killing (% activity), % at 4 µM or 5 µM; PPC-1 cells + TRAIL, ATPLite viability luminescence;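 active means cell killing above 50% in the first pass at 4 µM, then a duplicate retest at 5 µM averaging 50% or more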
SENP8 block-1: inhibitors of human SENP8 protease; Q96LD8; purified SENP8, Z-RLRGG-aminoluciferin cleavage, luminescence; inhibition, % at 10 µM; 330,000 compounds, 1.2% hits; AID 2540; in the data active means inhibition above about 50%
C8 TRAIL sens: sensitizes caspase-8 expressing cells to TRAIL; NB7+C8 cells + TRAIL, ATPlite viability luminescence; inhibition (viability loss, TRAIL sensitization), % at 10 µM; 360,000 compounds, 1% hits;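 active means compounds causing at least 50% loss of cell viability in the single-dose screen, relative to plate controls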
SENP8 block-2: blocks human SENP8 cleavage of Nedd8 substrate; AID 602440; inhibition, % at 20 µM; Q96LD8; recombinant SENP8, Nedd8 substrate fluorescence; 360,000 compounds, 0.64% hits; in the data active means inhibition mostly above about 40%, no sharp cut-off; inactive means mostly below about 27%
SENP7 block: inhibitors of human SENP7 protease; Q9BQF6; recombinant SENP7, Z-RLRGG-aminoluciferin luminescence, 40 min; inhibition, % at 5 µM; 330,000 compounds, 1.5% hits; AID 434973;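 active means inhibition above about 50% at the single test dose, limit read from the data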
Target sequence (Q9BQF6 706-1050 limits assumed): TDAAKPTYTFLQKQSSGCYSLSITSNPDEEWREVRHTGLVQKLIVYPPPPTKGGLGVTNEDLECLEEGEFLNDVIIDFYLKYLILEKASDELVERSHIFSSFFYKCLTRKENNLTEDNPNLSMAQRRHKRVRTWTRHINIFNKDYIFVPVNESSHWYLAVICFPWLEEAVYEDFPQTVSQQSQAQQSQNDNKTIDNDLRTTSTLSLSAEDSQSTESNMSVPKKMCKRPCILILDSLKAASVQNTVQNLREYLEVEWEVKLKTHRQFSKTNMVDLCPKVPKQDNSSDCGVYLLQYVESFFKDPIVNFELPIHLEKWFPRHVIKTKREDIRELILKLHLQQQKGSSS
SENP8 conf: human SENP8 inhibition, confirmed; shares compounds with SENP7 block; 6,200 compounds, 40% hits; AID 488912; Recombinant SENP8, Z-RLRGG-aminoluciferin luminescence, 60 min; inhibition, % at 12.5 µM;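 active means mean inhibition across replicates above about 50%, limit read from the data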
SENP6 conf: confirmation of human SENP6 protease inhibitors; shares compounds with SENP7 block; recombinant SENP6, Z-RLRGG-aminoluciferin luminescence; inhibition, % at 12.5 µM; 6,200 compounds, 58% hits
SENP7 confirm: human SENP7 inhibition, confirmed; shares compounds with SENP7 block; recombinant SENP7, Z-RLRGG-aminoluciferin luminescence, 40 min; inhibition, % at 12.5 µM; 6,200 compounds, 69% hits
Casp3 SENP sel: inhibits human caspase-3 in SENP selectivity test; shares compounds with SENP7 block; purified caspase-3, Z-DEVD-aminoluciferin luminescence, 60 min; inhibition, % at 12.5 µM; 6,200 compounds, 60% hits; AID 488918;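 active means mean inhibition above about 50%, limit read from the data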
SENP luc ctr: interferes with luciferase luminescence in SENP counter-screen. shares compounds with SENP7 block. Pre-incubated SENP8/Z-RLRGG-aminoluciferin, luciferase luminescence interference. inhibition, % at 12.5 µM. 6,200 compounds, 39% hits. AID 488919;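 active means mean inhibition above about 50% when retested at one dose, limit read from the data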
Numbers stand for hits; - = inactive; . = no result shown. Compounds with a hit are over-represented: about 3% of the library has one in this group of screens.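 How the source made its calls, unless noted: active means mean inhibition above about 50% in the one-dose retest (limit read from the data); inactive means the rest.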

SMILES	SENP6 inh	PPC-1+TRAIL kill	SENP8 block-1	C8 TRAIL sens	SENP8 block-2	SENP7 block	SENP8 conf	SENP6 conf	SENP7 confirm	Casp3 SENP sel	SENP luc ctr
O=[N+]([O-])c1ccc(O)c(/C=N/Nc2ccccc2Cl)c1	50.2	-	-	-	-	50.0	-	-	-	-	-
Cc1ccc(C(=O)N2CCC(C(=O)Nc3cccc([N+](=O)[O-])c3)CC2)cc1	-	.	-	-	-	-	.	.	.	.	.
COc1ccccc1C(=O)NCCC(=O)Nc1nc2ccccc2[nH]1	-	.	-	-	-	-	.	.	.	.	.
O=C(N/N=C/c1ccc2c(c1)OCO2)c1ccc2c(c1)OCO2	-	.	-	-	-	-	.	.	.	.	.
CC(=O)c1cccc(Nc2nc(-c3ccccc3)nc3ccccc23)c1	-	.	-	-	-	-	.	.	.	.	.
C/C(=C\C=C(C#N)C#N)c1cc(C#N)c(N)o1	-	-	-	-	-	-	.	.	.	.	.
O=C(/C=C/c1c(F)cccc1Cl)Nc1ccncc1	65	-	-	-	-	62	-	-	-	-	-
CS(=O)(=O)Nc1ccc(C(=O)Nc2ccccc2Cl)cc1	-	-	-	-	-	-	.	.	.	.	.
O=C(Nc1ccc2c(c1)OCO2)c1cc(C2CCCCN2S(=O)(=O)c2cccs2)on1 (stereo not drawn)	.	.	.	-	-	.	.	.	.	.	.
CS(=O)(=O)Cc1ccc(C(=O)Nc2cccc(-c3nc4ccccc4[nH]3)c2)cc1	79	.	50	-	-	67	59	57	81	62	-
Cn1c(=O)c(C(=O)Nc2cnccn2)c(O)c2ccccc21	.	-	.	.	.	.	.	.	.	.	.
Cc1cc(NS(=O)(=O)c2ccc(NC(=O)Nc3cccc(Cl)c3)cc2)no1	84	-	72	-	-	69	-	81	93	67	59
Cc1[nH]c(=O)[nH]c(=O)c1S(=O)(=O)Nc1ccc(Br)cc1F	-	.	-	-	-	-	.	.	.	.	.
Cc1ccc(NC2=Nc3ccccc3CS2)cc1	82.9	-	75.0	55.1	-	92.0	-	82.6	94.9	85.1	-
Cc1ccc(-c2nc3ccccc3n2C)o1	69.7	-	78.9	-	-	82.7	91.1	90.6	98.5	95.4	89.6
O=C(Nc1cccc(S(=O)(=O)NC2=NCCC2)c1)c1cc(Cl)ccc1[N+](=O)[O-]	-	.	-	-	-	-	.	.	.	.	.
COC(=O)c1ccc(C(=O)N=c2sccn2C)cc1	55.3	.	-	-	-	51.9	-	-	76.4	78.0	-
O=C(/C=C/c1ccccc1)N1CCN(c2c(Cl)cccc2[N+](=O)[O-])CC1	-	-	-	-	-	-	.	.	.	.	.
COc1ccc(/C=C2\SC(=S)N(CCCC(=O)N3CCN(C)CC3)C2=O)cc1	70	.	-	-	-	-	57	53	76	54	52
Clc1cnc(N/N=C/c2cccs2)c(Cl)c1	-	-	-	-	-	-	.	.	.	.	.
N#Cc1ccsc1NC(=O)CCc1ccccc1	-	-	60.1	-	-	70.4	-	-	68.3	53.2	-
CNC(=O)c1ccsc1NC(=O)c1ccc2c(c1)CCCC2	58.7	-	-	-	-	53.9	59.5	60.0	82.2	-	-
CC(C)(C)c1ccc(/C=C/C(=O)Nc2cccnc2)cc1	85	.	76	-	-	83	-	80	95	59	55
O=C(COC(=O)c1ccccc1[N+](=O)[O-])c1ccc(C2CCCCC2)cc1	90	-	89	-	-	98	-	77	52	79	-
COc1ccc(OC)c(NC(=O)COc2ccc3c(c2)CCC3)c1	-	.	-	-	-	-	.	.	.	.	.
